D3 antag: D3 dopamine receptor (human) antagonism. P35462. D3R cells, DiscoveRx beta-arrestin luminescence, antagonist mode; active compounds read low. max response, negative = inhibition, %. hit rate 2.5% among 360,000; in the data active = max response below about -50%; inconclusive = no clear call, values can overlap the other calls
Target sequence (P35462 whole entry, looked up): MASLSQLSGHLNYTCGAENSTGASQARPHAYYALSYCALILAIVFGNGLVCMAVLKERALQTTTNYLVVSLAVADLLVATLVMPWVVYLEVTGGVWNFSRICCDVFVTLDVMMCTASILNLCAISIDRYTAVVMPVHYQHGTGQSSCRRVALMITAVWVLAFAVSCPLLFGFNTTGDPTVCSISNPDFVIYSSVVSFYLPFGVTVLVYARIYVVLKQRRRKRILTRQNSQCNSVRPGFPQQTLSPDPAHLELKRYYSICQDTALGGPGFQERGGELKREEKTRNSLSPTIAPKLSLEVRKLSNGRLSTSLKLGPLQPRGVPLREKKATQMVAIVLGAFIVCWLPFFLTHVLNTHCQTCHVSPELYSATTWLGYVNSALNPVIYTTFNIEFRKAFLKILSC
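Cells expressing the human receptor were seeded at 1500 cells/well, incubated overnight at 37 degrees C in 5% CO2, then exposed to library compounds with dopamine controls for 90 minutes at 37 degrees C before luminescent detection.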
D1 antag: human D1 dopamine receptor antagonism; P21728; HEK293 TREx D1 cells, calcium flux, dopamine EC80; active compounds read low; activity change, negative = inhibition, % at 10 µM; hit rate 3.2% among 360,000; in the data active = activity change below about -30%
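Compound effects on dopamine-evoked calcium signalling were measured in tetracycline-induced HEK293 Trex D1 cells. Dopamine at EC80 followed a 180 s compound pre-read, and fluorescence was tracked kinetically for 180 s more.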
D1 PAM: human D1 dopamine receptor positive modulation | P21728 | HEK293 TREx D1 cells, calcium flux, dopamine EC20 potentiation | potentiation, % at 10 µM | hit rate 0.036% among 360,000 | AID 504651; in the data active = potentiation above about 30%
D1 ag: activates the human D1 dopamine receptor | HEK293 T-REx D1 cells, calcium flux, agonist mode | activation, % at 2 µM | hit rate 1% among 360,000; in the data active = activation above about 30%
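Tetracycline-induced HEK293 TREx D1 cells, force-coupled to calcium signalling, were dye-loaded with a no-wash calcium kit. Compound was pin-added after a 10 s baseline. Fluorescence was read kinetically at 1 cycle/s for 180 s, with calcium rises flagged as agonism.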
DRD3 agonist: activates the human D3 dopamine receptor; P35462; hit rate 0.58% among 410,000; D3R DiscoveRx beta-arrestin cells, luminescence, 90 min; max activation, %; in the data active = max activation above about 30%
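Agonist-mode cell screen: cells plated at 1500/well and incubated overnight at 37 °C, then exposed to library compounds for 90 min at 37 °C. Detection reagent was added for 30–60 min at room temperature, and luminescence was read.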
Of the large screens only hits and unclear results are named; the others gave an inactive call. The list is not random: actives were taken first. Their share in the collection is about 6%.

O=C(c1ccccc1F)N1CCN(Cc2ccc3c(c2)OCO3)CC1	D3 antag -67.4
CC(CCN1CCN(c2ccc(F)cc2)CC1)c1ccccc1 (configuration not stated)	D3 antag -76.4, D1 antag -61.7
CC1(Oc2cccc(F)c2)CCN(Cc2ccc(-c3ccccc3)o2)C1 (configuration not stated)	D3 antag inconclusive (no result: D1 antag, D1 PAM, D1 ag)
CC(C)N(C(=O)c1cc2c(Cl)nc3ccccc3c2s1)C1CCCCC1	none (no result: D3 antag)
CCOC(=O)CN=C1CC(C)(C)CC2=C1Sc1ncnc(N(C)C)c1N2	D1 antag -42
COc1ccc(C(CNC(=O)COc2cc(C)c(Cl)c(C)c2)N2CCCCC2)cc1 (configuration not stated)	D3 antag -91.7
COc1ccc(-c2nn(-c3ccc(C)c(Cl)c3)c3c2cnc2cc(OC)c(OC)cc23)cc1	none (no result: D3 antag)
CC(=O)c1ccc(NC(=O)CSc2ccc3nc(-c4ccccc4)cn3n2)cc1	none (no result: D3 antag)
Cc1ccc(CN2CCN(c3ccccn3)CC2)s1	D3 antag inconclusive, DRD3 agonist 59.6
Cc1ccc(-n2ncc3c(Nc4cccc(C)c4)ncnc32)cc1	D1 antag -33.2 (no result: D3 antag)
CC(C)Oc1ccc(CNC(=O)CCCN2C(=O)c3cccnc3Oc3ccc(Cl)cc32)cc1	none (no result: D3 antag)
COc1ccc2cc1Oc1ccc(cc1)C[C@H]1c3cc(c(OC)cc3CCN1C)Oc1c(OC)c(OC)cc3c1[C@H](C2)N(C)CC3	none
COc1ccc(-n2nc(C(=O)NCCc3cccc(C)c3)c3c4ccccc4n(C)c3c2=O)cc1Cl	none (no result: D3 antag)
CC(C)OC(=O)c1c(NC(=O)c2cc3nc(-c4ccccc4)cc(C(F)(F)F)n3n2)sc2c1CCCC2	none (no result: D3 antag)
CC1CCN(C(=O)Cn2c(=O)n(CCCCCC(=O)NCc3ccccc3Cl)c(=O)c3sccc32)CC1	none (no result: D3 antag)
O=C(NCc1ccc2c(c1)OCO2)C(=O)NCC1OCCN1S(=O)(=O)c1ccc(Br)cc1 (configuration not stated)	none
O=C(Nc1ccc(Cl)c(-c2nc3ccccc3o2)c1)c1cccc2c(Cl)cccc12	none (no result: D3 antag)
Cn1c(=N)n(CC(=O)c2ccc(Br)s2)c2ccccc21	D3 antag inconclusive
COc1ccccc1C(=O)NCC(c1cccs1)N1CCc2ccccc21 (configuration not stated)	D3 antag -53
COc1ccc(/C(C)=N/NC2=NCCN2)cc1Cl	D1 antag -92.5
Cc1ccc(NC(=S)NC2CCN(Cc3ccccc3)CC2)cc1C	D3 antag -52, D1 antag -82
C=CCNCCCOc1ccc(Cl)cc1C(C)(C)C	none
CCn1cc(Br)c(C(=O)Nc2ccccc2C(=O)OC)n1	D1 antag -36
CCOc1ccc(C(=O)NCCN2CCOCC2)cc1	none
CC(C)NC(=O)CN1C(=O)c2cccnc2Sc2ccccc21	none (no result: D3 antag)
Cn1c(Cc2ccccc2)nnc1SCC(=O)NC1CCCCC1	none
COc1ccc(N=C2S/C(=C\c3ccc(N4CCOCC4)o3)C(=O)N2CCc2c[nH]c3ccccc23)cc1	D1 antag -30 (no result: D3 antag, DRD3 agonist)
COc1ccc(OCC(=O)NNC(=O)c2cc3ccccc3o2)cc1	D1 antag -31
CN(C)CCNC(=O)C12CC3(C)CC(C)(CC(C)(C3)C1)C2	D3 antag -51.9
CN(CC(=O)Nc1ccc(OC(F)(F)F)cc1)C(=O)c1ccc(N2CCCC2=O)cc1	D1 antag -32
CC1=C(C(=O)N2CCN(c3cccc(Cl)c3)CC2)C2(CCCCC2)OC1=O	none (no result: D3 antag)
Cc1c(C(=O)N(C)c2cccc(C(F)(F)F)c2)sc2nc3n(c(=O)c12)CCCCC3	none (no result: D3 antag)
COc1ccccc1NC1=NCC(=O)N1Cc1ccccc1	none
O=C(OCc1ccccc1Cl)c1ccc(-c2nnn(Cc3ccccc3)n2)cc1	none (no result: D3 antag)
CCc1ccc(NC(=O)c2[nH]c(C)c(C(C)=O)c2C)cc1	D1 antag -39
COc1cccc2oc(-c3ccco3)cc(=O)c12	D3 antag -54.4
N#C/C(=C/c1ccc(N2CCCCC2)cc1)c1cccc(F)c1	none
Cc1ccc(NC(=O)NC2CCCCCCC2)cc1	D1 antag -32
CCc1cccc2c1Sc1ccccc1CC2N1CCNCC1 (configuration not stated)	D3 antag -63 (no result: D1 antag, D1 PAM, D1 ag)
CCn1c(=O)n(CC)c2cc(N3CCCC3)c(NC(=O)Nc3cc(C)cc(C)c3)cc21	D1 ag 40 (no result: D3 antag)
CC1=C(C(=O)O)N2C(=O)[C@@H](NC(=O)[C@H](N)C3=CCC=CC3)[C@H]2SC1	none (no result: D3 antag, D1 antag, D1 PAM, D1 ag)
Oc1ccccc1C=NNC(=S)NC1CC2C=CC1C2 (configuration not stated)	none (no result: D1 antag, D1 PAM, D1 ag)
O=C(Cn1ncc2c3ccccc3n(Cc3ccccc3F)c2c1=O)NCc1ccccc1Cl	none (no result: D3 antag)
OC1(c2ccccc2)CCN(Cc2ccccc2)C2CCCCC21 (configuration not stated)	D3 antag -85.2
CCc1ccc(NCc2cc3c(C)nn(-c4ccccc4)c3[nH]c2=O)cc1	none
Cc1ccc(N2C(=O)CSC23C(=O)N(CC(=O)Nc2ccccc2F)c2ccccc23)cc1C (configuration not stated)	D1 antag -32.0 (no result: D3 antag)
CCc1cccc(CC)c1N(COC)C(=O)Cn1c(C)nc2ccccc21	none (no result: D3 antag)
O=C(Nc1cc(C(F)(F)F)ccc1Cl)C(O)Cc1ccccc1 (configuration not stated)	none (no result: D3 antag, DRD3 agonist)
COC(=O)c1[nH]c2cccc(OC)c2c1NC(=O)CCN1CCN(c2ccccc2OC)CC1	D3 antag -90.2, D1 antag -39.0
S=c1nn[nH]c2ccccc12	DRD3 agonist 85 (no result: D1 antag, D1 PAM, D1 ag)
COC(=O)c1[nH]c2ccc(C)cc2c1NC(=O)CN1CCN(c2ccccc2)CC1	DRD3 agonist 35.9
COc1ccc(S(=O)(=O)c2c(O)c(C)cc(NS(=O)(=O)c3ccc(Cl)cc3)c2C(C)C)cc1	none (no result: D3 antag)
CCN1CCN(c2ccc(NC(=O)COc3ccc(Cl)cc3C)cc2)CC1	D3 antag -52 (no result: D1 antag, D1 PAM, D1 ag)
N=c1n(CC(=O)c2ccc(Br)s2)c2ccccc2n1Cc1ccccc1	D1 ag 48.7
CCCOC(=O)c1cccc(Nc2nc(CCC)cc(=O)[nH]2)c1	none (no result: D3 antag)
COc1ccc(-c2nc(C(=O)Nc3cccc(C(C)=O)c3)nn2-c2ccccc2Cl)cc1	none (no result: D3 antag)
CCOC(=O)c1c(S(=O)(=O)N2CCCC(C(=O)Nc3ccc(OCC)cc3)C2)c(C)n(C)c1C (configuration not stated)	none (no result: D3 antag)
COC(=O)c1ccccc1NC(=O)NC1CCCCC1	D1 antag -44
COC(=O)c1ccc(NC(=O)c2nn(C)c3c2CS(=O)(=O)c2ccccc2-3)cc1	none (no result: D3 antag)
Cc1ccc(C2=Nn3c(COc4ccc(Cl)cc4)nnc3SC2CC(=O)O)cc1 (configuration not stated)	DRD3 agonist 32.5
Cc1ccc(C)n1NC(=O)c1ccccc1Cl	none
O=C(c1cccc([N+](=O)[O-])c1)N1CCN(C/C=C/c2ccccc2)CC1	DRD3 agonist 32
Cc1ccc(C(OCC(O)CNC(C)c2ccccc2)c2ccccc2)cc1 (configuration not stated)	D1 antag -38.2
OC(COCc1cccs1)CN1CCN(c2ccccn2)CC1 (configuration not stated)	DRD3 agonist 57
